This note sets out measurements from PubChem BioAssay AID641 (Vanderbilt High Throughput Screening Facility, 2007).

Screen size: about 58,000 compounds; about 3,400 (5.9%) were called active. The sample holds actives, similar compounds and a random draw of the others, so the mix is not that of the screen. Unmarked numbers belong to inactive results.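 Rule for the calls: active = luminescence count or its row- and column-corrected plate score outside the 99.7% band of the plate's sample wells, on either side; inactive = the rest.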

Sequence of D(1A) dopamine receptor (Homo sapiens) (P21728 whole entry, looked up): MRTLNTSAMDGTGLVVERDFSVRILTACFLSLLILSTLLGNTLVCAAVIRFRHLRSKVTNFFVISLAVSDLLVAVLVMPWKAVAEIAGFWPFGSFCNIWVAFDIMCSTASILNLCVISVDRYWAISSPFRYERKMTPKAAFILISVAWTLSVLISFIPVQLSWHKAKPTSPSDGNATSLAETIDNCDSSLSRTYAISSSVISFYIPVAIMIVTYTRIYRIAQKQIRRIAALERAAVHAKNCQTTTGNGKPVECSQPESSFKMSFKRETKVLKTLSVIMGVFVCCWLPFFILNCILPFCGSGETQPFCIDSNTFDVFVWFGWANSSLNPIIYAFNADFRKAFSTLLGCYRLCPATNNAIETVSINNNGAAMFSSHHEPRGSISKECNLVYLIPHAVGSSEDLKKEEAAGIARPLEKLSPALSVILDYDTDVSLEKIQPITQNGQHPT

This experiment has as its target D(1A) dopamine receptor (Homo sapiens) (UniProt P21728). Description: D1 CRE-luciferase signal change, two-sided – cell-based, HEK293 D1, dopamine EC30, D1 allosteric modulator project, primary screen (AID 641). Particulars: dopamine EC30 potentiation, at 10 µM, actives deviate in either direction.
As for `CC(=C1C(=O)c2ccccc2C1=O)N1CCN(CCN=Cc2c(O)n(C)c(=O)n(C)c2=O)CC1`, the B-score was -0.0144. In the case of `CCC(=NCc1ccco1)c1c(O)n(Cc2ccccc2)c(=O)[nH]c1=O`, the B-score was 10.9 (active).

Regarding `N[C@@H](Cc1c[nH]c2ccccc12)c1nnc(SCc2c(F)cccc2Cl)o1`, the B-score is -0.133. For `CCOC(=O)C(O)(c1ccc(NC(=O)c2ccco2)c(OC)c1)C(F)(F)F` (stereo not given) the value was 0.817; for `CCN(CC)CCOC(=O)c1cc2cc(COC)ccc2o1`, 0.407. For `CCC(=NCCCO)c1c(O)n(-c2ccc(OC)cc2)c(=O)[nH]c1=O`, the B-score is -0.508. For `Cc1ccc2c(c1)C1CN(C)CCC1N2C(=O)Cn1nnc(-c2ccccc2F)n1` (stereo not given) the value was -3.16 (active); for `C=Cn1ccnc1P(=S)(c1cc(N(CC)CC)ns1)c1nccn1C=C`, -0.0508. The result for `CCOP(=S)(OCC)SCOC(=O)NCC(=O)OC` reads 1.46. `Cc1cc(N2C(=O)C3CCCN3C2c2ccc(Cl)c(Cl)c2)no1` (stereo not given): the B-score was 1.04. For `CC(=NC1CCN(Cc2ccccc2)CC1)c1c(O)n(C)c(=O)n(C)c1=O` the value was 0.191. For `CCCC(C)n1[nH]c(=O)c2c1NC(=O)CSC2c1ccc(OC)c(OC)c1` (stereo not given) the value was 0.346; for `CCOC(=O)C(O)(c1ccc(N)c(OC)c1)C(F)(F)F` (stereo not given), -4.69 (active); for `CCc1cccc2c(C#N)cn(CC(=O)N3CCOCC3)c12`, -1.07.

`CCCCCCN=C(CC)c1c(O)n(CCCC)c(=O)[nH]c1=O`: the B-score was 2.24.
